In PubChem BioAssay (Tox21):
Results filed as inconclusive are left out. The source made the active and inactive calls. Unless noted, the call rests on the fitted dose curve; in most records, active means well fitted curve in the direction sought with a large enough effect in the repeat runs; inconclusive means weak or mixed curves; inactive means no such curve, though single readings can be large; an effect the other way counts as inactive or inconclusive.

Key:
[1] = qHTS assay for small molecule agonists of the p53 signaling pathway (AID 651631; calls by dose curve; further: nearly all actives have a fitted effect of over 15% in size)
In short: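 Agonist mode screen using a stably integrated beta-lactamase gene under p53 response elements in HCT-116 cells. Compound exposure lasts 16 h at 37 °C; fluorescence intensity is measured following 2 h FRET substrate loading.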

[2] = qHTS assay for small molecules that induce genotoxicity in human embryonic kidney cells expressing luciferase-tagged ATAD5 (AID 651632); further: nearly all actives have a fitted effect of over 15% in size
In short: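 A rise in luciferase signal from ATAD5-tagged HEK293T cells marks genetic stress. Cells were exposed to compounds for 16 hr at 37C, 5% CO2, then luciferase was quantified after a 30 min room-temperature incubation with Amplite.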

[3] = qHTS assay for small molecule agonists of the p53 signaling pathway - cell viability (AID 651633; calls by dose curve;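 further: p53RE-bla HCT reporter cells with a stable beta-lactamase p53 reporter; nearly all actives have a fitted effect of over 30% in size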)
In short: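 p53RE-bla cells, seeded at 4,000 per well and rested 5 h at 37 C/5% CO2, received compounds in DMSO for 16 h at 37 C. CellTiter-Glo was then added, and luminescence was read after 30 min at room temperature to gauge cytotoxicity.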

[4] = qHTS assay for small molecules that induce genotoxicity in human embryonic kidney cells expressing luciferase-tagged ATAD5 - cell viability (AID 651634; calls by dose curve; further: nearly all actives have a fitted effect of over 25% in size)
In short: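 Cytotoxicity counter-readout: after 15.5 hr compound treatment at 37C, live-cell protease activity in ATAD5-luciferase HEK293T cells measured by CellTiter-Fluor fluorescence, 30 min development at 37C.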

[5] = qHTS assay for small molecule disruptors of the mitochondrial membrane potential - cell viability (AID 720634; calls by dose curve;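 further: human HepG2 liver cancer cells; nearly all actives have a fitted effect of over 20% in size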)
In short: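 Cytotoxicity was quantified from ATP content by CellTiter-Glo luminescence in the same wells as the MMP dye read-out. HepG2 (2,000 cells/well) were plated overnight and exposed to compounds for 1 hr at 37 C.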

[6] = qHTS assay for small molecule disruptors of the mitochondrial membrane potential (AID 720635)
In short: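 HepG2 cells (2,000/well) attached overnight at 37C, then took compound for 1 hr at 37C, 5% CO2. Mito-MPS dye was added for 30 min; fluorescence was read at 490/535 nm (monomers) and 540/590 nm (aggregates).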

[7] = qHTS assay to test for compound auto fluorescence at 590 nm (red) in HepG2 cells (AID 720674)
In short: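 Rose Bengal sodium served as the red fluorophore standard. HepG2 monolayers (overnight attachment, MEM with 10% FBS) were exposed to test compounds for 1 hr at 37 C and read at Ex 540/Em 590 nm.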

[8] = qHTS assay to test for compound auto fluorescence at 535 nm (green) in HepG2 cells (AID 720675)
[9] = qHTS assay to test for compound auto fluorescence at 460 nm (blue) in HEK293 cells (AID 720678)
In short: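 Cells were seeded and left to adhere for 4-5 hr at 37C. Compounds were then pin-transferred. After an overnight incubation at 37C under 5% CO2, intrinsic fluorescence at 405/460 nm was measured and referenced to triamterene.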

[10] = qHTS assay to test for compound auto fluorescence at 590 nm (red) in HEK293 cells (AID 720679)
In short: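 Each well held 2,000 HEK293 cells in medium containing 10% dialyzed FBS. Following 4-5 hr attachment at 37C, 23 nL test compound or DMSO was added; plates sat overnight, and red fluorescence (540/590nm) was recorded.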

[11] = qHTS assay to test for compound auto fluorescence at 535 nm (green) in HEK293 cells (AID 720680)
[12] = qHTS assay to test for compound auto fluorescence at 460 nm (blue) in HEK293 cell free culture (AID 720681)
In short: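 Test compounds were pinned into cell-free culture medium (DMEM with 10% FBS) and fluorescence was read directly at Ex/Em 405/460 nm. Signals were expressed as fluorescence equivalents of triamterene, with DMSO vehicle as control.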

[13] = qHTS assay to test for compound auto fluorescence at 535 nm (green) in HEK293 cell free culture (AID 720682)
In short: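 No cells present: wells hold DMEM supplemented with 10% FBS, into which compound or vehicle is pinned. Green emission is then recorded (485 nm excitation, 535 nm emission) and scaled to fluorescein.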

[14] = qHTS assay to test for compound auto fluorescence at 590 nm (red) in HEK293 cell free culture (AID 720683)
In short: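 Tox21 10K library compounds were pinned into cell-free DMEM with 10% FBS and fluorescence was read at excitation 540 nm. Activity is expressed as Rose Bengal sodium equivalency.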

[15] = qHTS assay to test for compound auto fluorescence at 590 nm (red) in HepG2 cell free culture (AID 720684)
In short: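 Readout: intrinsic compound fluorescence at 590 nm emission after 540 nm excitation, scaled to Rose Bengal sodium. Matrix was cell-free MEM with 10% FBS; DMSO vehicle wells served as control.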

[16] = qHTS assay to test for compound auto fluorescence at 460 nm (blue) in HepG2 cell free culture (AID 720685)
In short: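 Cell-free plates of MEM plus 10% FBS received 23 nL compound or DMSO vehicle; blue-channel (405/460 nm) intensity scored against triamterene as reference fluorophore.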

[17] = qHTS assay to test for compound auto fluorescence at 535 nm (green) in HepG2 cell free culture (AID 720686)
[18] = qHTS assay to test for compound auto fluorescence at 460 nm (blue) in HepG2 cells (AID 720687)
In short: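 Cells (2,000/well in MEM with 10% FBS) attached overnight at 37 C, then were exposed to compound or DMSO for 1 hr at 37 C, 5% CO2. Fluorescence read at Ex/Em 405/460 nm, expressed as triamterene-equivalent signal.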

[19] = target: Glucocorticoid receptor (Homo sapiens) (UniProt P04150); test: qHTS assay to identify small molecule agonists of the glucocorticoid receptor (GR) signaling pathway (AID 720691; active means well fitted activation curve with a large enough effect in the signal ratio in the repeat runs, not every such curve was filed as active; the % refers to the signal ratio); details: GR-bla HeLa, beta-lactamase reporter ratio, 18 h; activation: at 62.4 µM (top of the series) unless noted
Chain of Glucocorticoid receptor (Homo sapiens) (P04150 whole entry, looked up): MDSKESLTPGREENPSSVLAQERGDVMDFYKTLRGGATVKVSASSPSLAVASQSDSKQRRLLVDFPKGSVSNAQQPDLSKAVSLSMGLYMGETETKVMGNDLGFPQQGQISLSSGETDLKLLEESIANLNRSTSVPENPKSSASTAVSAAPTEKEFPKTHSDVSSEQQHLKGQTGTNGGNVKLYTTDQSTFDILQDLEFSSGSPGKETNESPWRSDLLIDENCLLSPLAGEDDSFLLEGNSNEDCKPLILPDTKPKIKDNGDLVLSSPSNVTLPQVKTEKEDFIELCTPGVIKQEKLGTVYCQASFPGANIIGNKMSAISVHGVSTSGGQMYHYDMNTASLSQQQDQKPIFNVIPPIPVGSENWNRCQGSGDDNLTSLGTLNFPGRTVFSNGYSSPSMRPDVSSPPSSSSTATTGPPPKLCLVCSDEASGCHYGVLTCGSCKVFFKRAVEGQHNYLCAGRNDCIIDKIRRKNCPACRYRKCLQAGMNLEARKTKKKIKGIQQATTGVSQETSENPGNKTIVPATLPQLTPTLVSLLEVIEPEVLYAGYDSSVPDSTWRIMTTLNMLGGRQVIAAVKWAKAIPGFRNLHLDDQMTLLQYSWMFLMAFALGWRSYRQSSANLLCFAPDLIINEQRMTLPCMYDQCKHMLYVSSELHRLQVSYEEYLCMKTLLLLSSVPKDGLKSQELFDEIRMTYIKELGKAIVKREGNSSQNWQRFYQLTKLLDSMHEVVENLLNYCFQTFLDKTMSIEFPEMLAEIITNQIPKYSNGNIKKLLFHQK
In short: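 Agonist-mode qHTS in HeLa cells stably expressing a glucocorticoid-response-element beta-lactamase reporter. Fluorescence intensity read with FRET substrate (2 h, room temperature) after 18 h compound treatment at 37 C.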

[20] = target: Glucocorticoid receptor (Homo sapiens) (UniProt P04150); test: qHTS assay to identify small molecule antagonists of the glucocorticoid receptor (GR) signaling pathway (AID 720692; active means well fitted inhibition curve with a large enough effect in the signal ratio in the repeat runs, not every such curve was filed as active; the % refers to the signal ratio)
In short: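 Inhibition of dexamethasone-driven (5 nM final) beta-lactamase expression was measured in GRE-reporter HeLa cells over 18 h at 37C. Fluorescence was read after 2 h with the B/G FRET substrate at room temperature.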
On the % scale 0 is the no-effect control and ±100 the full control effect.

NCc1ccccc1Sc1ccccc1CO
inactive: Potency [1] | Potency [2] | Potency [3] | Potency [4] | Potency [5] | Potency [6] | Potency [7] | Potency [8] | outcome [9] | Potency [10] | outcome [11] | outcome [12] | outcome [13] | Potency [14] | Potency [15] | outcome [16] | Potency [17]

O=C(O)CNCC(=O)O
inactive: activation [1] -5.9% [at 8.3 µM] | activation [2] 0.678% [at 8.08 µM] | activity change, negative = cytotoxicity [3] 6.66% [at 8.08 µM] | activity, negative = cytotoxicity [4] 24.8% [at 8.08 µM] | activity change, negative = cytotoxicity [5] -5.3% [at 8.08 µM] | ratio activity, negative = MMP loss [6] 15% [at 8.08 µM] | fluorescence, relative to Rose Bengal [7] -0.419% [at 3.72 µM] | fluorescence, % of fluorescein control [8] -0.0488% [at 3.72 µM] | fluorescence, % of fluorescent control [10] -0.0175% [at 3.72 µM] | fluorescence, % of fluorescein [11] -0.0204% [at 3.72 µM] | fluorescence, % of fluorescent control [12] -0.259% [at 3.72 µM] | activity change [13] -0.144% [at 3.72 µM] | fluorescence, % of fluorescent control [14] -0.223% [at 3.72 µM] | fluorescence, % of Rose Bengal [15] -0.109% [at 3.72 µM] | fluorescence, % of fluorescent control [16] -0.156% [at 3.72 µM] | fluorescence, % of fluorescein control [17] -0.0374% [at 3.72 µM] | fluorescence, % of fluorescent control [18] -0.0767% [at 3.72 µM] | activation [19] -1.96% [at 6.9 µM]

O=C(NCCO[N+](=O)[O-])c1cccnc1
inactive: Potency [1] | Potency [2] | Potency [3] | Potency [4] | Potency [5] | Potency [6] | Potency [8] | outcome [9] | Potency [10] | outcome [12] | outcome [13] | Potency [14] | Potency [15] | outcome [16] | Potency [17] | outcome [18] | Potency [19] | Potency [20]

Cc1cc(C(=O)O)ccc1[N+](=O)[O-]
inactive: Potency [1] | Potency [2] | Potency [3] | Potency [4] | Potency [5] | Potency [6] | Potency [7] | Potency [8] | outcome [9] | Potency [10] | outcome [11] | outcome [12] | Potency [14] | Potency [15] | outcome [16] | Potency [17] | outcome [18] | Potency [19]

C[N+]1(CC2COC(c3ccccc3)(C3CCCCC3)O2)CCCCC1 (centres undefined)
inactive: Potency [1] | Potency [2] | Potency [3] | Potency [4] | Potency [5] | Potency [6] | Potency [7] | Potency [8] | Potency [10] | outcome [11] | outcome [12] | outcome [13] | Potency [14] | Potency [15] | outcome [16]

CCCCC1=NC2(CCCC2)C(=O)N1Cc1ccc(-c2ccccc2-c2nn[nH]n2)cc1
inactive: Potency [1] | Potency [2] | Potency [3] | Potency [4] | Potency [5] | Potency [7] | Potency [8] | outcome [9] | Potency [10] | outcome [11] | outcome [12] | outcome [13] | Potency [14] | Potency [15] | outcome [16] | Potency [17]

CC(C)(O)c1ccc(CNC(=O)c2cccnc2Oc2ccc(F)cc2)cc1
inactive: Potency [1] | Potency [2] | Potency [3] | Potency [4] | Potency [5] | Potency [6] | Potency [7] | Potency [8] | Potency [10] | outcome [12] | outcome [13] | Potency [14] | Potency [15] | outcome [16] | Potency [17] | Potency [19] | Potency [20]
